This is an account of results in PubChem BioAssay AID1224858 (National Center for Advancing Translational Sciences (NCATS), 2016).

Records with an inconclusive call do not appear. A number with no mark means an inactive call. The source made the active and inactive calls. Calls follow the shape of the dose curve; as a rule, active = well fitted inhibition curve with a large enough effect; inconclusive = small, poorly fitted or top-dose-only effect; inactive = no such curve, though single readings can be large or run the other way.

The assay can be described thus: Confirmation assay for measurement of the activity of small molecule inhibitors on Zika virus induced Caspase-3 activity in human astrocytes. The settings on record: ZIKV-induced caspase-3/7 luminescence, 6 h; series mostly up to 46.1 µM; activity, negative = inhibition: at the top concentration. The source says:
National Center for Advancing Translational Sciences [NCATS] Johns Hopkins University School of Medicine Florida State University Assay Overview: Increase in the Caspase-3 activity indicates an activation of apoptosis cell death pathway caused by Zika virus infection in certain types of neuronal cells including human neural progenitor cells (hNPCs), astrocytes, and astrocytoma cell line (SNB-19). This cell-based caspase-3 activity assay measures the increased caspase-3 activity in the human astrocytes after a 6-hour Zika virus infection with a luminescence readout. A decrease in the luminescence signal in this assay by small molecule treatment indicates an inhibitory effect of that small molecule on the Zika virus induced caspase-3 activity that may correlate with its effect on reduction of Zika virus caused cell death.
Assay Protocol Summary: The medium for astrocytes contains AM basal medium (ScienCell, Cat.# 1801), AGS (ScienCell, Cat.# 1801), 10% FBS, and 1% Pen/Strep. A Caspase-Glo 3/7 assay kit (catalog number G8092; Promega, Madison, WI) was used to detect caspase-3 activity induced by Zika virus infection in human cells. The reagent mixture was reconstituted as described in the protocol from the manufacturer. Polystyrene tissue culture treated and PDL coated white plates were obtained from Greiner Bio-One (Monroe, NC). Cells were seeded in 384- or 1536-well assay plates and cultured at 37 C with 5% CO2 for 16 to 20 hours. The typical cell seeding density in the 1536-well plate assay is 350 cells/well in 3 ul medium for astrocytes in tissue culture treated plates. Compounds were added to cells and incubated for one hour before addition of ZIKV solution to cells (2 FFU/cell). After incubation at 37 C with 5% CO2 for 6 hours, the reagent mixture of Caspase-Glo 3/7 assay kit was added to each well, followed by incubation at room temperature for 30 minutes. The luminescence intensity of the assay plates was measured using a ViewLux plate reader (PerkinElmer). Data were normalized by using the cell-containing wells without ZIKV as a negative control (0% induction of caspase 3/7 activity) and wells containing ZIKV infected cells (Caspase-3 activity induced) as a positive control (100% induction of caspase 3 activity). The percentage inhibitions of the increased Caspase-3 activity by small molecule inhibitors were then calculated.
With `O=C(Oc1ccccc1)c1cccc(C(=O)Oc2ccccc2)c1`, the Potency is 6.31 µM (active).

As for `O=c1c2ccccc2nc2n1CCc1c-2[nH]c2ccccc12`, the Potency is 4.89 µM (active).

As for `Cc1ccc(O)c(N=Nc2ccccc2)n1`, the Potency was 1.73 µM (active).

In the case of `O=C(CS)Nc1ccccc1`, the “activity, negative = inhibition” value is 14%.

In the case of `Cc1ccc2c(n1)Oc1ccc(C(C)C(=O)OCC(=O)N(C)C)cc1C2` (stereo not given), the Potency is 19.5 µM (active).

On to `Oc1ccc(/C=C/c2cc(O)cc(O)c2)cc1`, for which the Potency is 15.5 µM (active).

Regarding `Cc1nc(N)sc1-c1ccnc(Nc2ccc(N3CCOCC3)cc2)n1`, the “activity, negative = inhibition” value is -7.98%.

Regarding `O=C(Nc1ncc([N+](=O)[O-])s1)c1cccs1`, the Potency is 1.95 µM (active).

With `C[C@@H](O[C@H]1OCCN(Cc2n[nH]c(=O)[nH]2)[C@@H]1c1ccc(F)cc1)c1cc(C(F)(F)F)cc(C(F)(F)F)c1`, the “activity, negative = inhibition” value is 123%.

As to `COCCn1c2c([n+](Cc3cnccn3)c1C)C(=O)c1ccccc1C2=O`, the Potency was 5.48 µM (active).

In the case of `CCCCC1C(=O)N(c2ccccc2)N(c2ccc(O)cc2)C1=O` (stereo not given), the “activity, negative = inhibition” value is -36.2%.

Take `O=C(O)CCC(=O)c1ccc(-c2ccccc2)cc1`: the Potency is 19.5 µM (active).

For `CC(=O)Oc1cccc2c1C(=O)c1c(OC(C)=O)cc(C(=O)O)cc1C2=O`, the Potency was 15.5 µM (active).

As to `CC1(C)OC2=C(C(=O)c3ccccc3C2=O)[C@H](NCc2ccccc2)[C@H]1O`, the Potency was 35.5 µM (active).

`CC(O)=C(C#N)C(=O)Nc1ccc(C(F)(F)F)cc1`: the Potency was 1.09 µM (active).

For the compound `COc1cc2nc(N3CCN(C(=O)C4CCCO4)CC3)nc(N)c2cc1OC` (stereo not given), the Potency is 10.9 µM (active).

`Nc1cc(C(F)(F)F)ccc1S`: the “activity, negative = inhibition” value was -8.2%.

For `Cc1cccc(C#Cc2ccccc2)n1`, the Potency was 6.15 µM (active).

As to `O=C1C(Cl)=C(NCCN2CCOCC2)C(=O)c2ncccc21`, the Potency was 6.15 µM (active).

On to `O=C(Nc1ccc(C(=O)O)c(O)c1)c1ccccc1`, for which the Potency is 4.89 µM (active).

Take `N[C@H](CSC(c1ccccc1)(c1ccccc1)c1ccccc1)C(=O)O`: the “activity, negative = inhibition” value is 17.5%.

As for `CCCS(=O)c1ccc2nc(NC(=O)OC)[nH]c2c1` (stereo not given), the Potency was 13.8 µM (active).

On to `CC[C@@]1(O)C[C@H](O[C@H]2C[C@H](N(C)C)[C@H](O[C@H]3C[C@H](O)[C@H](O[C@H]4CCC(=O)[C@H](C)O4)[C@H](C)O3)[C@H](C)O2)c2c(cc3c(c2O)C(=O)c2c(O)cccc2C3=O)[C@@H]1C(=O)OC`, for which the “activity, negative = inhibition” value is 10.1%.

Consider `Cc1c(NC(=O)c2ccc(C(C)(C)C)cc2)cccc1-c1cn(C)c(=O)c(Nc2ccc(C(=O)N3CCOCC3)cc2)n1`, for which the “activity, negative = inhibition” value is -4.1%.

On to `CCCCCCCC/C=C/C(=O)O`, for which the “activity, negative = inhibition” value was -26.5%.

`CCN(CC)c1ccc(C(=C2C=CC(=[N+](CC)CC)C=C2)c2cc(S(=O)(=O)O)ccc2S(=O)(=O)[O-])cc1`: the Potency was 7.74 µM (active).

As to `O=C(O)c1cc([N+](=O)[O-])ccc1NCCCc1ccccc1`, the Potency is 8.69 µM (active).

With `O=C(O)[C@H](CC(=O)N1C[C@@H]2CCCC[C@H]2C1)Cc1ccccc1`, the “activity, negative = inhibition” value was 1.15%.

Take `O=C(/C=C/c1ccc(O)cc1)c1ccc(O)cc1O`: the Potency was 2.75 µM (active).

Turning to `CC(=O)Oc1ccccc1C(=O)Nc1ncc([N+](=O)[O-])s1`, the Potency is 1.58 µM (active).

For the compound `O=C(O)c1cccc(-c2noc(-c3ccccc3F)n2)c1`, the Potency is 3.88 µM (active).

For the compound `CC(C)(C)COc1ccc(-n2cc(C(=O)O)cn2)cc1C#N`, the Potency is 7.08 µM (active).

Regarding `Nc1ccc(N=Nc2ccccc2)c(N)n1`, the Potency was 15.5 µM (active).

Regarding `COc1ccc(NC(=O)/C=C/c2ccc(Cl)cc2)cc1`, the Potency was 3.88 µM (active).

For `O=C(Nc1cc2cc[nH]c2cn1)c1ccccc1`, the Potency is 4.35 µM (active).

`CC(=O)Nc1ccc([C@H](C)C(=O)Nc2ncc(C(C)C)s2)cc1`: the Potency was 10.9 µM (active).

`O=S(=O)(O)c1ccc2nc(-c3ccccc3)[nH]c2c1`: the Potency was 1.95 µM (active).

Take `NC(=O)c1cccc2[nH]c(-c3ccc([C@H]4CCCN4)cc3F)nc12`: the Potency was 13.8 µM (active).

With `Cc1ccc(O)c(-n2nc3ccccc3n2)c1`, the Potency is 7.74 µM (active).

With `C[C@@H]1CCN(C(=O)CC#N)C[C@H]1N(C)c1ncnc2[nH]ccc12`, the “activity, negative = inhibition” value was -16.5%.
